Experimental data taken from PubChem BioAssay (NCATS).
Records with an inconclusive call do not appear. Entries that show only a call come without a potency. A structure can be active in one record and inactive in another. The source made the active and inactive calls. Unless noted, calls follow the shape of the dose curve; as a rule, active = well fitted curve in the direction sought with a large enough effect; inconclusive = small, poorly fitted or top-dose-only effect, or another doubt; inactive = no such curve, though single readings can be large; an effect the other way counts as inactive or inconclusive.

Experiments:
[1] = target: RecQ-like DNA helicase BLM (Homo sapiens) (UniProt P54132); assay: qHTS Validation Assay for Inhibitors of Bloom's syndrome helicase (BLM) (AID 2364)
Outline: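 BLM 50 nM in 25 mM Tris-HCl pH 8.0, 5 mM NaCl, 2 mM MgCl2, 1 mM DTT, 0.01% Tween-20, 2.5 ug/ml poly(dI-dC); 15 min cpd preinc, RT. Start: 200 nM forked DNA + 2 mM ATP (final). TAMRA read, 2 reads 2 h apart.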

[2] = Cytometric Cell-Based qHTS for Inhibitors of the mTORC1 Signaling Pathway in MEF (Tsc2-/-, p53-/-) Cells (AID 2660); also: potency is read from the fitted curve at half-maximal effect
Outline: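 Readout: Alexa-488 phospho-rpS6 (Ser235/236) intensity divided by PI intensity, thresholded against 7.5 nM rapamycin wells and reported as % positive cells. PI cell count served as the viability measure. Compound exposure was 24 hrs at 37 degree Celsius.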

[3] = High Content Imaging Cell-Based qHTS for Inhibitors of the mTORC1 Signaling Pathway in MEF (Tsc2-/-, p53-/-) Cells (AID 2666);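 also: percent of cells scored positive for phospho-rpS6 Ser235/236 immunostaining by imaging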; also: potency is read from the fitted curve at half-maximal effect
Outline: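 Read-out: % positive cells per well, with thresholds from highest- and lowest-signal wells, based on phospho-rpS6 (Ser235/236) intensity normalized to Hoechst nuclear stain. Cells: Tsc2-/-, p53-/- MEFs carrying empty vector; compound 24 hrs, 37 degree Celsius.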

[4] = High Content Imaging Cell-Based qHTS for Inhibitors of the mTORC1 Signaling Pathway in MEF Cells (AID 2667); also: potency is read from the fitted curve at half-maximal effect
Outline: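 MEF (Tsc2-/-, p53-/-, WT Tsc2 re-expressed); cpd 24 h, 37 °C; PFA fix; Alexa-488 anti-p-rpS6 Ser235/236, PI, Hoechst; IN Cell imaging; Hoechst/Alexa-488 intensity ratio; % active cells, thresholds set from rapamycin and DMSO wells.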

[5] = target: Ubiquitin carboxyl-terminal hydrolase 2 (Homo sapiens) (UniProt O75604); assay: qHTS Validation Assay for Inhibitors of Ubiquitin-specific Protease USP2a Using CHOP2 as the Reporter (AID 463106)
Outline: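 USP2 core (10nM final) was preincubated with compound for 30min at RT in 20mM Tris-HCl pH 8.0, 2mM CaCl2, 2mM beta-mercaptoethanol, 0.05% CHAPS. Ub-CHOP2 and reporter substrate (25nM each) were added, and fluorescence (Ex 485/Em 531nm) was read after 60min.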

[6] = target: DNA polymerase III PolC-type (Bacillus subtilis (strain 168)) (UniProt P13267); assay: qHTS Validation Assay for the Inhibitors of DNA Replication in Gram-Positive Bacteria (AID 485295); also: potency is read from the fitted curve at half-maximal effect
DNA polymerase III PolC-type (Bacillus subtilis (strain 168)), sequence (P13267 whole entry, looked up): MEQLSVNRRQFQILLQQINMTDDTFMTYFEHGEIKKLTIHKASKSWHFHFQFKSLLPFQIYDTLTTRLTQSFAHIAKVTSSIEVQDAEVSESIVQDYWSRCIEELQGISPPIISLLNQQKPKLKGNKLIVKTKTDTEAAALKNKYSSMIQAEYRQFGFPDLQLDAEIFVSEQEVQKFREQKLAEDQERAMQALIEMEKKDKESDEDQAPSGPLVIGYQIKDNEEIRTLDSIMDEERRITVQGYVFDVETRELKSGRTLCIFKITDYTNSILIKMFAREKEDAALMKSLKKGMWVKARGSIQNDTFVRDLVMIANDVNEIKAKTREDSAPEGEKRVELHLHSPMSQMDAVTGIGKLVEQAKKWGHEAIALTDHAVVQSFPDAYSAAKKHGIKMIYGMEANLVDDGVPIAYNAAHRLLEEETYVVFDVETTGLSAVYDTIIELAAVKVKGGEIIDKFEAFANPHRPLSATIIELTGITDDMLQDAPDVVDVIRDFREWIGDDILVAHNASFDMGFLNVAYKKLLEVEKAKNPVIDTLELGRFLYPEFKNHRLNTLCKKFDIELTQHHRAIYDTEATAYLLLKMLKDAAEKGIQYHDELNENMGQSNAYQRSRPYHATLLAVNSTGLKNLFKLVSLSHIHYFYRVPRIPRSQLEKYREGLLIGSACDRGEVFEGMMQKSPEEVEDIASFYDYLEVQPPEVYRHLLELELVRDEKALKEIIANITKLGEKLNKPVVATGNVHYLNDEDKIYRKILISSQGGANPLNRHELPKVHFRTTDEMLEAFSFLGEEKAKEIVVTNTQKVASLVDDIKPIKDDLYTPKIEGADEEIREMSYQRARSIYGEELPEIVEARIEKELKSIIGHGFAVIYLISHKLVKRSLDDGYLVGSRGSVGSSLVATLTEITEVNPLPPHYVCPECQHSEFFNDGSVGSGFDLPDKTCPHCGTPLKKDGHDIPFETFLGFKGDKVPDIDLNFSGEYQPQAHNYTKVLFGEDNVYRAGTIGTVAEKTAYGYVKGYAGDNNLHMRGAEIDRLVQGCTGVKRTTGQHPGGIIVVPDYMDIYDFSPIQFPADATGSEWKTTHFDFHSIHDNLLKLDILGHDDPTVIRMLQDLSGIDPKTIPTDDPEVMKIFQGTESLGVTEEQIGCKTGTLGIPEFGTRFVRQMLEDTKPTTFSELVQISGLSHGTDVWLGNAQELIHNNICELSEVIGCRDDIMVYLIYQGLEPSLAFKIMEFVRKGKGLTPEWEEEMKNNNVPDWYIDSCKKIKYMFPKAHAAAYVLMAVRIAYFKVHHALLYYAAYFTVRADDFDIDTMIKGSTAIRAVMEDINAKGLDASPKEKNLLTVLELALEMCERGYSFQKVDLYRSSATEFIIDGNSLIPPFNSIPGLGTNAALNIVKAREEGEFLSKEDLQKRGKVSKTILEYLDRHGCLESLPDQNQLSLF
Outline: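 Double-stranded DNA product detected by PicoGreen fluorescence after EDTA quench. Compound incubated with B. subtilis holoenzyme (PolC, beta subunit, SSB, primase) before substrate addition; primed replication of M13Gori with dNTPs and NTPs at room temperature; DMSO defines 0% inhibition.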

[7] = target: Tumor susceptibility gene 101 protein (Homo sapiens) (UniProt Q99816); assay: qHTS Validation Assay for Iinhibitors of HIV-1 Budding by Blocking the Interaction of PTAP/TSG101 (AID 485342; calls by dose curve)
Tumor susceptibility gene 101 protein (Homo sapiens), sequence (Q99816 whole entry, looked up, the tested form may be a part): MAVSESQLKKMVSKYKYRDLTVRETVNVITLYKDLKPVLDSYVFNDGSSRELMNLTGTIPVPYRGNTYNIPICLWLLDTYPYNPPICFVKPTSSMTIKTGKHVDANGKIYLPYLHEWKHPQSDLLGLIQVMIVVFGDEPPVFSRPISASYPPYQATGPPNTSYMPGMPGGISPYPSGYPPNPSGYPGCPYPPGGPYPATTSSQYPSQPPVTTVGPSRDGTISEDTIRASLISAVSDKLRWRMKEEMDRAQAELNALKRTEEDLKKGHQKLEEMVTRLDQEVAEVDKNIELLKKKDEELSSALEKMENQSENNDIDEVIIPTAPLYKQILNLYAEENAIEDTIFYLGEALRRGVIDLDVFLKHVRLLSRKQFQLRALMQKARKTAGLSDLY
Outline: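 Fluorescence polarization of 50 nM FITC-PTAP peptide bound to 10 uM Tsg101 binding domain was read after 20 min room-temperature incubation with compounds, in 10 mM HEPES pH 7.5, 0.15 M NaCl, 0.01% Tween 20.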

[8] = target: Beta-2 adrenergic receptor (Homo sapiens) (UniProt P07550); assay: qHTS validation assay of beta-arrestin-biased ligands of beta2-adrenergic receptor (AID 485366)
Beta-2 adrenergic receptor (Homo sapiens), sequence (P07550 whole entry, looked up): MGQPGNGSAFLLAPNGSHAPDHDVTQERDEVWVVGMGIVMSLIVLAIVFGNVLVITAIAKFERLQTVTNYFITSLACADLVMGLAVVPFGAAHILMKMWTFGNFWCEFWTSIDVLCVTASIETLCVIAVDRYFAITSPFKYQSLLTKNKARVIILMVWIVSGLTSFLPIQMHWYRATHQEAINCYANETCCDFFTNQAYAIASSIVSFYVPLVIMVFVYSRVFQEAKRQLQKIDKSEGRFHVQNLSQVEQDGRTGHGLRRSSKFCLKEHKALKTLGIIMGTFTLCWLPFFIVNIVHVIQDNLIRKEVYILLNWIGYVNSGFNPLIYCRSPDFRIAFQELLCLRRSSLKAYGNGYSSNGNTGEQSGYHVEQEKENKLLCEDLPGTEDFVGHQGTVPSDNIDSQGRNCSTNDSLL
Outline: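 Tango cells (recombinant beta2-AR with recombinant beta-arrestin; recruitment releases tTA driving luciferase) were treated with compounds titrated up to 46 microM for 18 hr at 37 degrees C. Luminescence gave %Activity, and concentration-response curves were curve-classified.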

[9] = Quantitative high throughput screen for delayed death inhibitors of the malarial parasite plastid, 96 hour incubation (AID 488745); also: nearly all actives have a fitted effect of over 70% in size; also: potency is read from the fitted curve at half-maximal effect
Outline: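 Growth of reporter-bearing P. falciparum in red cells is measured after 96 h with compound, covering two erythrocytic cycles. Luminescence from the integrated luciferase serves as the growth signal.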

[10] = Quantitative high throughput screen for delayed death inhibitors of the malarial parasite plastid, 48 hour incubation (AID 488752); also: nearly all actives have a fitted effect of over 65% in size; also: potency is read from the fitted curve at half-maximal effect
Outline: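 One parasite generation (48 h, 37 C, 5% CO2) of luciferase-reporter P. falciparum in erythrocytes is run with test compound; decreased luminescence indicates inhibited growth.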

[11] = target: Thioredoxin reductase 1, cytoplasmic (Rattus norvegicus) (UniProt O89049); assay: qHTS Assay for Substrates of Mammalian Selenoprotein Thioredoxin Reductase 1 (TrxR1) (AID 488772);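 also: NADPH fluorescence in the first read after selenite addition and not the 8 min delta; series mostly up to about 57 µM; a drop in NADPH fluorescence below the no-compound background marks a TrxR1 substrate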
Outline: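 Quantitative HTS in Tris-HCl buffer at pH 7.5 with EDTA and Tween-20, using rat TrxR1, 400 uM NADPH and 400 uM selenite (final). A fall in initial NADPH fluorescence relative to background marked substrate behaviour.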

[12] = target: Thioredoxin reductase 1, cytoplasmic (Rattus norvegicus) (UniProt O89049); assay: qHTS Assay for Inhibitors of Mammalian Selenoprotein Thioredoxin Reductase 1 (TrxR1) (AID 488773); settings: Potency: inhibition;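 also: drop in NADPH fluorescence over an 8 min run after selenite addition; series mostly up to about 57 µM; nearly all actives have a fitted effect of over 40% in size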
Outline: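 Steps: enzyme (90 nM) plus NADPH (400 uM final), 5 min at ~22 deg C; compound added, 15 min; selenite (400 uM final) added; fluorescence followed for 8 min. Concentration-response curves derived from the normalized delta values.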

[13] = target: Flap endonuclease 1 (Homo sapiens) (UniProt P39748); assay: qHTS Validation Assay for the Inhibitors of Human Flap endonuclease 1 (FEN1) (AID 488816); also: potency is read from the fitted curve at half-maximal effect
Flap endonuclease 1 (Homo sapiens), sequence (P39748 whole entry, looked up): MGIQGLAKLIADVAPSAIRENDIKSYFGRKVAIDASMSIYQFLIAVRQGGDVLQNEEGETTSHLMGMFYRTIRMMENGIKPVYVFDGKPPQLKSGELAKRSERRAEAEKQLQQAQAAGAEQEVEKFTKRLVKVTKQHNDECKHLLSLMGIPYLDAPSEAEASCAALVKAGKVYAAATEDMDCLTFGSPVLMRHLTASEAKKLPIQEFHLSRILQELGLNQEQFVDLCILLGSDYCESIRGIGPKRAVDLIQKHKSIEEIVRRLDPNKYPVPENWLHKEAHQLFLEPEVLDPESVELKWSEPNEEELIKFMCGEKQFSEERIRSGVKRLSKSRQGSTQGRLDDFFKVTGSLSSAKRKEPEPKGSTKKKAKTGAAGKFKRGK
Outline: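 FEN1, dispensed as a 10 nM reagent, was preincubated with pin-transferred compounds for 15 min at room temperature before substrate was added (50 nM final). Plates were read at 0 and 15 min, and a four-parameter Hill equation was fitted to the concentration-response data.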

[14] = target: M-phase phosphoprotein 8 (Homo sapiens) (UniProt Q99549); assay: qHTS Validation Assay for Inhibitors for MPP8 Chromodomain Interactions with Methylated Histone Tails (AID 488949); also: nearly all actives have a fitted effect of over 55% in size; also: potency is read from the fitted curve at half-maximal effect
M-phase phosphoprotein 8 (Homo sapiens), sequence (Q99549 whole entry, looked up): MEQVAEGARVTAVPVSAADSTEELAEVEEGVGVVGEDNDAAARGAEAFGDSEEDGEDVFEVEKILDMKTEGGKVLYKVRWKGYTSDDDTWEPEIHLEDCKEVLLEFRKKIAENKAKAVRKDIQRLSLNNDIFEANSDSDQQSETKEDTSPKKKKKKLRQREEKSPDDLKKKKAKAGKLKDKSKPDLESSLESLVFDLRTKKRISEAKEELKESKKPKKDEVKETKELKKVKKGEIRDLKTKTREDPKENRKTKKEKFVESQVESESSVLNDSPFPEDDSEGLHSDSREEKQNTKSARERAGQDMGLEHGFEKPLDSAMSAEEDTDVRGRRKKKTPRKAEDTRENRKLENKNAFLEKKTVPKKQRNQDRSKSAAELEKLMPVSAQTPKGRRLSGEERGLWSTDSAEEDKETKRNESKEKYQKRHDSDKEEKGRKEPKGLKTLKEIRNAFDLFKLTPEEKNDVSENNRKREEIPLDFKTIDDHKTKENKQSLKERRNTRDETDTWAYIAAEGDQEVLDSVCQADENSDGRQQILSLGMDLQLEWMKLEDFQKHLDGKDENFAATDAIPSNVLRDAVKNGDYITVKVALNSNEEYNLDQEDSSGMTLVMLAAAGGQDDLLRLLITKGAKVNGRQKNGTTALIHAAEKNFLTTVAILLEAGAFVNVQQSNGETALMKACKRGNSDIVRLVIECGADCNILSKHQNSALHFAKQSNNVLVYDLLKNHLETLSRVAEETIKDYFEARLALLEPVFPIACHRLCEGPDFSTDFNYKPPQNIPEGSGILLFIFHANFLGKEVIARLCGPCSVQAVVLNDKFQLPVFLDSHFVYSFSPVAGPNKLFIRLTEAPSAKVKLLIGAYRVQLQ
Outline: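 AlphaScreen proximity signal from streptavidin donor and Ni-chelate acceptor beads (10 ug/mL each) reported binding of MPP8 to trimethyl-K9 H3(1-18) peptide, both at 50 nM. The complex formed 30 min before a 30 min compound exposure at room temperature, in PBS pH 7.4.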

[15] = target: Chromobox protein homolog 1 (Homo sapiens) (UniProt P83916); assay: qHTS Validation Assay for Inhibitors of HP1-beta Chromodomain Interactions with Methylated Histone Tails (AID 488953); also: nearly all actives have a fitted effect of over 50% in size; also: potency is read from the fitted curve at half-maximal effect
Chromobox protein homolog 1 (Homo sapiens), sequence (P83916 whole entry, looked up): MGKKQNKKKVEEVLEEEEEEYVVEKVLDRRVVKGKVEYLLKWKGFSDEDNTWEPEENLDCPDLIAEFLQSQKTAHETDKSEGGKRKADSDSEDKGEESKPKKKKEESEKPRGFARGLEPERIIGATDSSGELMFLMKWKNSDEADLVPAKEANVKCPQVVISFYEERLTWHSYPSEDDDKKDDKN
Outline: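 Measured as loss of AlphaScreen luminescence from streptavidin donor and nickel acceptor beads (10 ug/mL final) bridging HP1-beta and biotin-H3(1-18)K9me3, each 50 nM. Compounds met the preassembled complex for 30 min at RT.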

[16] = target: Methanococcus maripaludis chaperonin (MmCpn) (UniProt Q6LX38); assay: High-Throughput Screening for Modulators of Cytosolic Chaperonin Activity: MmCpn Primary Screen (AID 488978);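 also: 50 nM MmCpn enzyme hydrolysing 30 µM ATP at 37 °C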
Methanococcus maripaludis chaperonin (MmCpn), sequence (Q6LX38 1-543): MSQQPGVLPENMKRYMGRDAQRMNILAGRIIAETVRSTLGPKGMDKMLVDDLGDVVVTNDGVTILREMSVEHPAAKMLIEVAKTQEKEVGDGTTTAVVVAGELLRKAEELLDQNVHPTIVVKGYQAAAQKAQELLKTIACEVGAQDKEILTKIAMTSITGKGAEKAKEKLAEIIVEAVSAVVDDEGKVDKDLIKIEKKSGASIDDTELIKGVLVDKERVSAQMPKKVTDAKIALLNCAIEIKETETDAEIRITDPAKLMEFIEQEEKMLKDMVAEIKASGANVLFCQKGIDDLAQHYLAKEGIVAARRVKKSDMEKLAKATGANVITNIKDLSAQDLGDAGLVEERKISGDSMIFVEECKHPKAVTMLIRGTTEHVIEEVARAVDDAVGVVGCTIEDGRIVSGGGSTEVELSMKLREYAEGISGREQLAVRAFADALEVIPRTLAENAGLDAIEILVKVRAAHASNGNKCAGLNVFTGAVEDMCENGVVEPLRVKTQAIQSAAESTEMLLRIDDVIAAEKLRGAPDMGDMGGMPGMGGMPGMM
Outline: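 ATPase activity of 50 nM MmCpn was assayed with 30 uM ATP, 10 minutes at 37C, after a 5 min compound preincubation at room temperature. ADP production was read as HTRF emission at 590 and 665 nm.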

[17] = Validation screen for small molecules that induce DNA re-replication in MCF 10A normal breast cells (AID 463097); also: nearly all actives have a fitted effect of over 60% in size
Outline: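 Read-out is Hoechst total nuclear intensity by fluorescence scanning imager, flagging increased high-DNA-content nuclei. Compounds were incubated with MCF 10A cells for 48 hr (37 C, 5% CO2) before 40 min staining.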

[18] = qHTS Validation Assay to Find Inhibitors of Chronic Active B-Cell Receptor Signaling (AID 485345; active = well fitted curve in the direction sought with a large enough effect in the main read-out, with a control signal flat, not every such curve was filed as active; also: potency is read from the fitted curve at half-maximal effect)
Outline: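 TMD8 ABC-DLBCL cells with dox-inducible green luciferase–IκBα fusion and red native luciferase; compounds 46 uM–3 nM, 4 h at 37C with doxycycline in 0.5% FBS IMDM. Green/red ratio normalized to basal and 10 uM MG-132.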

[19] = target: ATP-dependent 6-phosphofructokinase (Trypanosoma brucei brucei) (UniProt O15648); assay: qHTS Validation Assay to Find Inhibitors of T. brucei phosphofructokinase (AID 485368)
ATP-dependent 6-phosphofructokinase (Trypanosoma brucei brucei), sequence (O15648 whole entry, looked up): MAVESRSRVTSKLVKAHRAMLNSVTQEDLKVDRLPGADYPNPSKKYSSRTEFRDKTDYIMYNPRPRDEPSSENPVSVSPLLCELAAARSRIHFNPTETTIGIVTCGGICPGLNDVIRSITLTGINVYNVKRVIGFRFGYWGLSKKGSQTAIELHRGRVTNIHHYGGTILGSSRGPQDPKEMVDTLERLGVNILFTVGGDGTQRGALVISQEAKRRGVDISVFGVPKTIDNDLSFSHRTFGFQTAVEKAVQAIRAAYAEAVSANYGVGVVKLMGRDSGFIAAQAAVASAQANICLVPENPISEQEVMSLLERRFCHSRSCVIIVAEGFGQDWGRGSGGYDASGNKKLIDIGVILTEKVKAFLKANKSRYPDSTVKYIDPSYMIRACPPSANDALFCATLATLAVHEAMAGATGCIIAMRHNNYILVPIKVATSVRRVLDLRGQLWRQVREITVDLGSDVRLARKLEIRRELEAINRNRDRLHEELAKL
Outline: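 Compounds (up to 57 uM, titration series) were pinned into substrate buffer, then 1.25 nM PFK added; after 45 min at room temperature, ADP product was quantified by ADP-Glo luminescence and concentration-response curves fitted.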

SMILES | Potency [1] | Potency [2] | Potency [3] | Potency [4] | outcome [5] | Potency [6] | outcome [7] | outcome [8] | Potency [9] | Potency [10] | outcome [11] | Potency [12] | Potency [13] | Potency [14] | Potency [15] | outcome [16] | Potency [17] | Potency [18] | Potency [19]
O=C(O)c1cccnc1Nc1cccc(C(F)(F)F)c1 | inactive | inactive | inactive | inactive | inactive | inactive | inactive | inactive | inactive | inactive | inactive | inactive | inactive | inactive | inactive | inactive |  |  | 
O=c1ccc2ccc(O)c(O)c2o1 | inactive | inactive | inactive | inactive | inactive | inactive | inactive | inactive | 14.7 µM (active) |  | inactive | inactive | 9.47 µM (active) |  |  | inactive | inactive | inactive | 
CCN(CC)C(=S)SSC(=S)N(CC)CC | inactive |  | 1.85 µM (active) | inactive | inactive | inactive | inactive | inactive |  |  | inactive |  | inactive | 10 µM (active) and inactive | 28.2 µM (active) | inactive |  |  | 
CC(=O)N1CCN(c2ccc(OC[C@H]3CO[C@](Cn4ccnc4)(c4ccc(Cl)cc4Cl)O3)cc2)CC1 |  | inactive | inactive | inactive | inactive | inactive | inactive | inactive |  |  | inactive | inactive |  |  |  | inactive |  |  | inactive
O=c1c(O)c(-c2ccc(O)cc2O)oc2cc(O)cc(O)c12 |  | inactive | inactive | inactive |  | 18.9 µM (active) | inactive | inactive | inactive | inactive | inactive | inactive | 2.38 µM (active) | 39.8 µM (active) | 39.8 µM (active) | inactive | inactive | inactive | 
Cc1c(OCC(F)(F)F)ccnc1CS(=O)c1nc2ccccc2[nH]1 (stereo not drawn) | inactive | inactive | inactive | inactive | inactive | inactive | inactive | inactive |  |  | inactive | inactive | inactive |  |  | inactive | inactive | inactive | 
O=C(CCc1ccc(O)cc1)c1c(O)cc(O)cc1O | inactive | inactive | inactive | inactive | inactive | inactive | inactive | inactive | inactive | inactive | inactive |  | inactive | inactive | inactive | inactive | inactive | inactive | inactive
O=c1cc(N2CCOCC2)oc2c(-c3ccccc3)cccc12 |  | 3.69 µM (active) | 9.27 µM (active) | 0.414 µM (active) | inactive | inactive | inactive | inactive |  | inactive | inactive | inactive | inactive | inactive | 26.7 µM (active) | inactive |  | 2.59 µM (active) | 
C[C@@H](N)C1CCC(C(=O)Nc2ccncc2)CC1 (stereo partly drawn) | inactive | inactive | inactive | inactive | inactive | inactive | inactive | inactive | inactive | inactive | inactive | inactive | inactive | inactive | inactive | inactive | inactive | inactive | 
Nc1nc(N)c(N=O)c(OCC2CCCCC2)n1 |  | 14.7 µM (active) | 14.7 µM (active) |  | inactive | inactive | inactive | inactive |  |  | inactive | inactive | inactive | inactive |  | inactive |  |  | inactive
NC(=NCc1ccccc1)NC(=O)c1nc(Cl)c(N)nc1N | inactive | inactive | inactive | inactive | inactive | inactive | inactive | inactive | 2.62 µM (active) | 2.94 µM (active) | inactive | inactive |  | inactive | inactive | inactive |  |  | inactive
COc1cc2nc(N3CCN(C(=O)C4CCCO4)CC3)nc(N)c2cc1OC (stereo not drawn) | inactive | inactive | inactive | inactive | inactive | inactive | inactive | inactive |  | inactive | inactive | inactive | inactive | inactive | inactive | inactive | inactive |  | inactive
CC1(C)NC(=O)N(c2ccc([N+](=O)[O-])c(C(F)(F)F)c2)C1=O | inactive | inactive | inactive | inactive | inactive | inactive | inactive | inactive | inactive | inactive | inactive | inactive | inactive | inactive | inactive | inactive | inactive | inactive | inactive
Nc1ccn([C@@H]2O[C@H](CO)[C@@H](O)C2O)c(=O)n1 (stereo partly drawn) |  |  | inactive |  | inactive | inactive | inactive | inactive |  |  | inactive | inactive | inactive | inactive | inactive | inactive |  | inactive | 
COc1ccccc1N1CCN(CCN(C(=O)C2CCCCC2)c2ccccn2)CC1 |  | inactive | inactive | inactive | inactive | inactive | inactive | inactive | inactive | inactive | inactive | inactive | inactive | inactive | inactive | inactive | inactive | inactive | inactive
Nc1nc(OCc2ccccc2)c2[nH]cnc2n1 |  | inactive | inactive | inactive | inactive | inactive | inactive | inactive | inactive | inactive | inactive | inactive | inactive | inactive | inactive | inactive | inactive |  | 
Cc1nc2n(c(=O)c1CCN1CCC(c3noc4cc(F)ccc34)CC1)CCCC2 | inactive |  |  |  |  |  |  |  | inactive | inactive |  |  |  | inactive |  |  | inactive |  | 
CNC[C@H](O)c1ccc(O)c(O)c1 |  | inactive | inactive | 26.1 µM (active) | inactive | inactive | inactive |  | inactive | inactive | inactive |  | 10.6 µM (active) | inactive | inactive | inactive | inactive | inactive | 
COc1ccc2cc([C@H](C)C(=O)O)ccc2c1 | inactive | inactive |  | inactive | inactive | inactive | inactive |  | inactive | inactive | inactive | inactive | inactive |  | 0.006 µM (active) | inactive | inactive | inactive | 
COc1cc2c(cc1OC)C1CC(=O)C(CC(C)C)CN1CC2 (stereo not drawn) |  | inactive | inactive | inactive | inactive | inactive | inactive | inactive |  |  | inactive | inactive | inactive | inactive | inactive | inactive |  |  | 
